# Source: ChEMBL document CHEMBL1961873, “Compounds: GSK PKIS; Assays: Nanosyn kinase panel” (2012)
# Tests used:
# [1] = molecular target: Sphingosine kinase 1 (Homo sapiens) (UniProt Q9NYA1); settings: at 1 µM;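 further: mean SPHK1 inhibition value reported from the GSK PKIS kinase panel screen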
# [2] = molecular target: T1, Sphingosine kinase 2 (Homo sapiens) (UniProt Q9NRA0); settings: at 0.1 µM
# T1 sequence (whole entry): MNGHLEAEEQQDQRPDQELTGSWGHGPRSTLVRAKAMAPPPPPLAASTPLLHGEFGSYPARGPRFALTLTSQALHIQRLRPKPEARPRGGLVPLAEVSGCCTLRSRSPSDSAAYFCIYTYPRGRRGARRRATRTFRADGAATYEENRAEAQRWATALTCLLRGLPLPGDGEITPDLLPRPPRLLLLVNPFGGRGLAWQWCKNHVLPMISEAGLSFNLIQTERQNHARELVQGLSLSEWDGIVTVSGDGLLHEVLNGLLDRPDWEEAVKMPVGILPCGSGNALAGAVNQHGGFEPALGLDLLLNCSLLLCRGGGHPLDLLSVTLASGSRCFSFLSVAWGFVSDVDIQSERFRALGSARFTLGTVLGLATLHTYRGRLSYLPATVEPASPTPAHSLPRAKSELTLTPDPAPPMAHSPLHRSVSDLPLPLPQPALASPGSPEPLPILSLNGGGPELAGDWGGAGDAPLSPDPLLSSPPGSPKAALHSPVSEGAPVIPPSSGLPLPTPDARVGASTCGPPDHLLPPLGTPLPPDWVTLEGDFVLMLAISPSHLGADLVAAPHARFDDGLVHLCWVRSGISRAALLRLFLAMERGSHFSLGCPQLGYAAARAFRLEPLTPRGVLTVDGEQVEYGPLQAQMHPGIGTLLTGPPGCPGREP
# [3] = molecular target: T1, Sphingosine kinase 2 (Homo sapiens); settings: at 1 µM
# [4] = molecular target: Casein kinase II subunit alpha (Homo sapiens) (UniProt P68400); settings: at 0.1 µM
# [5] = molecular target: Casein kinase II subunit alpha (Homo sapiens) (UniProt P68400); settings: at 1 µM
# [6] = molecular target: T2, Inhibitor of nuclear factor kappa-B kinase subunit alpha (Homo sapiens) (UniProt O15111); settings: at 0.1 µM
# T2 sequence (whole entry): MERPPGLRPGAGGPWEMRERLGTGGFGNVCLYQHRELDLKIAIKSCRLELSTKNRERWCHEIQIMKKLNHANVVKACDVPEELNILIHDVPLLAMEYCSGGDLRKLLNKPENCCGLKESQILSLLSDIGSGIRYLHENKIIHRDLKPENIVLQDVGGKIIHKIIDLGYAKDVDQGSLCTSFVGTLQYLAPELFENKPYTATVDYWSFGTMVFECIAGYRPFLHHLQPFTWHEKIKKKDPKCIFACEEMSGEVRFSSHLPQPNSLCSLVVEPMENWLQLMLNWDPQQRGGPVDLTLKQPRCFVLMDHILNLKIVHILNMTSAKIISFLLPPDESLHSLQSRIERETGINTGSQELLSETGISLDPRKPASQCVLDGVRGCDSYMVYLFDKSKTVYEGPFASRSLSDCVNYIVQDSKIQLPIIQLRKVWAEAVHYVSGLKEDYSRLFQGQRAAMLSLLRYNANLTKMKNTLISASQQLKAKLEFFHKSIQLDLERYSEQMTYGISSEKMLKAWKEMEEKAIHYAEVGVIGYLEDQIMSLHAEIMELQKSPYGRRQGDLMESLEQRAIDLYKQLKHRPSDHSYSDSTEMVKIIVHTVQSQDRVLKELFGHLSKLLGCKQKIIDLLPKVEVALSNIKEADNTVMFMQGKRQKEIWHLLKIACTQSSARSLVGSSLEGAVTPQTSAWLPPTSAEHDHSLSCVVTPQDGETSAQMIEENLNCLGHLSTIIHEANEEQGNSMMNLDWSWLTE
# [7] = molecular target: T2, Inhibitor of nuclear factor kappa-B kinase subunit alpha (Homo sapiens); settings: at 1 µM
# [8] = molecular target: T3, Inhibitor of nuclear factor kappa-B kinase subunit beta (Homo sapiens) (UniProt O14920); settings: at 0.1 µM
# T3 sequence (whole entry): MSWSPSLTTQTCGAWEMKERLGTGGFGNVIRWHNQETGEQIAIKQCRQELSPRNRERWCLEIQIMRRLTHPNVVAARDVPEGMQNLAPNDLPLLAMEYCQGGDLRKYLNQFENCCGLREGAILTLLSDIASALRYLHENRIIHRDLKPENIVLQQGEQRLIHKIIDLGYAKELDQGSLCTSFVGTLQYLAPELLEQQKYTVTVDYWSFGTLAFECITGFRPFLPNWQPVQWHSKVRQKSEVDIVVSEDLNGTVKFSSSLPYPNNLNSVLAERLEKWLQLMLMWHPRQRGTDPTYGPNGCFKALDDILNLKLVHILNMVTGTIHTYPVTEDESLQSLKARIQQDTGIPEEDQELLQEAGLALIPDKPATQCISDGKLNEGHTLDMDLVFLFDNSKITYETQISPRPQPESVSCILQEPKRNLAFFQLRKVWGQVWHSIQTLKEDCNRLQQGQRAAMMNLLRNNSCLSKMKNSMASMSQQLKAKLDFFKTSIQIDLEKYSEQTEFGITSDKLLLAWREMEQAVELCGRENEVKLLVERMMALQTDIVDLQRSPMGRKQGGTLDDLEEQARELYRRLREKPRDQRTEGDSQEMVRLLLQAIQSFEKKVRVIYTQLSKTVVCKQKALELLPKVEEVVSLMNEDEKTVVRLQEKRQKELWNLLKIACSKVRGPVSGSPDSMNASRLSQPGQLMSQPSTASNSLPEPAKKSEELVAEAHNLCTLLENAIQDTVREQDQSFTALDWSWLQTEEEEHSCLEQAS
# [9] = molecular target: T3, Inhibitor of nuclear factor kappa-B kinase subunit beta (Homo sapiens); settings: at 1 µM
# [10] = molecular target: T4, Inhibitor of nuclear factor kappa-B kinase subunit epsilon (Homo sapiens) (UniProt Q14164); settings: at 0.1 µM;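 further: mean inhibition of IKKε reported, from the GSK PKIS dataset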
# T4 sequence (whole entry): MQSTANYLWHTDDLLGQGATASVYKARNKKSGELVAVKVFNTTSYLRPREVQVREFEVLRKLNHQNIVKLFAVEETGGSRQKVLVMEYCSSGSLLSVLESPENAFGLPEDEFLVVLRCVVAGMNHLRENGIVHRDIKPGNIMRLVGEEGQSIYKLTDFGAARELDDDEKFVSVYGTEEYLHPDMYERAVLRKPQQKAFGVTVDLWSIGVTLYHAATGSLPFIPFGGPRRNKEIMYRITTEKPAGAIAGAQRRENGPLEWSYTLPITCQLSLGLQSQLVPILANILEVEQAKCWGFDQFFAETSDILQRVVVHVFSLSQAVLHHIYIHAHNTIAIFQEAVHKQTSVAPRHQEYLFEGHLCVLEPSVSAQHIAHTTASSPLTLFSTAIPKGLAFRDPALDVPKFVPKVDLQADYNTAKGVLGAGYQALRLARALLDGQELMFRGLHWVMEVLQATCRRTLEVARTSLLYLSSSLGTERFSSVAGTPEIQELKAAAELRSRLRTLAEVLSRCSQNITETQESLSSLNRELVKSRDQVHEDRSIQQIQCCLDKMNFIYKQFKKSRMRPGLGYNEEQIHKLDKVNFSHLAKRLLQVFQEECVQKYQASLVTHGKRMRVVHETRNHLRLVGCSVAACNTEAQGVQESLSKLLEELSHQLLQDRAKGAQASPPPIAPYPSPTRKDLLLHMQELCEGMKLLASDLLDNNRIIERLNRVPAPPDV
# Chain of Casein kinase II subunit alpha (Homo sapiens) (P68400 whole entry, looked up): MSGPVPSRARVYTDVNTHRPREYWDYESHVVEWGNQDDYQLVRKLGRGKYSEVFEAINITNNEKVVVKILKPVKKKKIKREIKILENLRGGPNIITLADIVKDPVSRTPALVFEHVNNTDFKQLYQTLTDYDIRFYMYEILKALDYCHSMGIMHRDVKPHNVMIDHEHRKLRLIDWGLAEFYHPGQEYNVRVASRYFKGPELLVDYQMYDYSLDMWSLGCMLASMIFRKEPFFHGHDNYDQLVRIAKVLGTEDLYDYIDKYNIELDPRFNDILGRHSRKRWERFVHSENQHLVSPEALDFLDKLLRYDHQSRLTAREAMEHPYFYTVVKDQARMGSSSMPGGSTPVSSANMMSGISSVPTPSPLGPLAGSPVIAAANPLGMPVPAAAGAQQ
# Chain of Sphingosine kinase 1 (Homo sapiens) (Q9NYA1 whole entry): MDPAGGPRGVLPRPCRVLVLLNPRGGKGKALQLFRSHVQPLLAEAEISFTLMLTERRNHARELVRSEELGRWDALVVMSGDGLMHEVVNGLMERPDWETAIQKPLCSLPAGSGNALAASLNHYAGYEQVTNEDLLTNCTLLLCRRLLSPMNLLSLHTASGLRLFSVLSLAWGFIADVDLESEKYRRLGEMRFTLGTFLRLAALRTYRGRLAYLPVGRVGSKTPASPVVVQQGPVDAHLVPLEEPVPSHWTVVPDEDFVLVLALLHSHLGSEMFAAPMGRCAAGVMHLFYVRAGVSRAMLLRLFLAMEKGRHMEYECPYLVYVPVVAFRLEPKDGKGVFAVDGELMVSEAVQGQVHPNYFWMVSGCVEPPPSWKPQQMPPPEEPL
structure (smiles),measurement,setting,value
O=C1NC(=O)C(c2ccc(Cl)cc2)=C1Nc1ccc(Cl)c(C(=O)O)c1,inhibition,[1],-0.08%
same,inhibition,[2],2.29%
same,inhibition,[3],0.32%
same,inhibition,[4],-0.4%
same,inhibition,[5],-2.48%
same,inhibition,[6],11.5%
same,inhibition,[7],4.5%
same,inhibition,[8],0.8%
same,inhibition,[9],-1.44%
same,inhibition,[10],-4.08%
